According to PubChem BioAssay AID687028 (Broad Institute, 2013):
The whole screen tested about 1,400 compounds, of which about 55 (4%) were called active. No rule for the calls is given here. The list is a sample of the results. Entries with a potency or affinity are not part of this list.

Test: viability loss in A549 cells – cell-based, plate reader, cherry-pick samples, cytotoxicity control, dose response (AID 687028);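 also: cells incubated with compound for three days before reading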
Settings: series mostly up to 19.5 µM

Structure (SMILES)	outcome
COc1ccccc1CN1[C@H](CO)[C@H]2c3ccccc3N(C(=O)c3ccncc3)C[C@H]21	inactive
COc1ccc(C)cc1N(CC(=O)Nc1ccc(S(=O)(=O)N2CCOCC2)cc1)S(C)(=O)=O	inactive
CCOc1ccc(C(=O)Nc2ccc(CN3CCOCC3)cc2)cc1Br	inactive
CCn1c(=O)n(CC)c2cc(N3CCCC3)c(NC(=O)c3ccc(C)cc3)cc21	inactive
Cc1ccccc1S(=O)(=O)N1C[C@@H](O)COC[C@@H]2O[C@H](CC(=O)N3CCCCC3)CC[C@H]21	inactive
C[C@@H]1CN([C@@H](C)CO)C(=O)Cc2cc(NS(=O)(=O)c3cn(C)cn3)ccc2O[C@H]1CN(C)Cc1ccc(C(=O)Nc2ccccc2N)cc1	inactive
CCCNC(=O)N1[C@H](CO)[C@@H](c2ccccc2)C12CN(C(=O)C1CCCCC1)C2	inactive
O=C(CN1CCN(c2cccc(C(F)(F)F)c2)CC1)N(C1CCCC1)C1CCS(=O)(=O)C1 (stereo unspecified)	inactive
Cc1cc(OCC(=O)NC(Cc2ccc(Cl)cc2)C(=O)O)c2c(C)c(C)c(=O)oc2c1 (stereo unspecified)	inactive
CCc1nc(SCc2ccccc2C)n[nH]1	inactive
Cc1ccc(CCN2CC(C(=O)NCCc3ccccc3)CC2=O)cc1 (stereo unspecified)	inactive
Cc1noc(C)c1S(=O)(=O)Nc1cccc2c1O[C@H](CN(C)C(=O)NC(C)C)[C@H](C)CN([C@@H](C)CO)C2=O	inactive
CC(C)C[C@@H](COc1ccccc1)N1CCN(Cc2ccccc2)CCC1=O	inactive
C[C@H](CO)N1C[C@H](C)[C@@H](CN(C)C(=O)Nc2ccc(C(F)(F)F)cc2)OCCCC[C@H](C)Oc2ccc(NS(=O)(=O)c3cccs3)cc2C1=O	inactive
COc1ccc(S(=O)(=O)Nc2ccc3c(c2)C(=O)N([C@@H](C)CO)C[C@H](C)[C@@H](CN(C)C(=O)Nc2ccc(C(F)(F)F)cc2)OCCCC[C@H](C)O3)cc1	inactive
COc1ccc(NC(=O)N(C)C[C@H]2OCCCC[C@@H](C)Oc3ccc(NS(C)(=O)=O)cc3C(=O)N([C@H](C)CO)C[C@H]2C)cc1	inactive
C[C@H](CO)N1C[C@H](C)[C@@H](CN(C)C(=O)Nc2ccc(C(F)(F)F)cc2)OCCCC[C@H](C)Oc2ccc(NS(=O)(=O)c3ccc(F)cc3)cc2C1=O	inactive
COc1cccc(CNC(=O)[C@H]2[C@H](CO)[C@H]3Cn4c(ccc(-c5ccncc5)c4=O)[C@H]3N2C)c1	inactive
N#C[C@H]1[C@@H](c2ccc(C3=CCCCC3)cc2)[C@@H](CO)N1S(=O)(=O)c1cccc(F)c1	inactive
CCOc1ccc(NC(=O)CN(C)C(=O)c2ccccc2OCc2c(C)noc2C)cc1OCC	inactive
COc1ccc(N2CCN(c3cc(C(=O)NC4CCCCC4)ncn3)CC2)cc1OC	inactive
CC(C)(C)OC(=O)N[C@H]1C=C[C@@H](CC(=O)OCC(F)(F)F)C1	inactive
CCN(CC)c1ccc2cc(C(=O)NCc3ccc(F)cc3)c(=N)oc2c1	inactive
CC(=O)OCCCN(C)CC/C=C1/c2ccccc2CSc2ccccc21	inactive
CC(C)Oc1ccc(S(=O)(=O)N2CCOCC2)cc1NC(=O)Cc1ccsc1	inactive
Cc1ccccc1CN1CCN(CC(=O)NC(C)c2ccccc2)CC1 (stereo unspecified)	inactive
